Here are results for 40 molecules from PubChem BioAssay (EPA / NIEHS).

Molecules are shown by their SMILES. Inconclusive results are not listed. Calls of active or inactive are those of the source. How the source made its calls: active means hit-call score of the fitted dose curve at least 0.9, where 1 is the maximum; inconclusive means response in the unintended direction; inactive means score below 0.9.

Read-out in this assay: alkyl and aryl transferase (GSTA2), GSTA2 (gene 2939)
In words: CLD_GSTA2_6hr: CellzDirect (CLD) Gene Expression Assay for alkyl and aryl transferase (GSTA2) at 6 hours (AID 2283666). As to the method:
CLD_6hr is a cell-based, multiplexed-readout assay that uses hepatocyte, a human liver primary cell, with measurements taken at 6 hours after chemical dosing in a 96-well plate.CLD_GSTA2_6hr is one of 16 assay component(s) measured or calculated from the CLD_6hr assay. It is designed to make measurements of mRNA induction, a form of inducible reporter, as detected with chemiluminescence signals by Quantitative Nuclease Protection Assay (qNPA) technology.Data from the assay component CLD_GSTA2_6hr was analyzed at the endpoint, CLD_GSTA2_6hr, in the positive analysis fitting direction relative to DMSO as the negative control and baseline of activity. Using a type of inducible reporter, gain-of-signal activity can be used to understand changes in the reporter gene as they relate to the gene GSTA2. Furthermore, this assay endpoint can be referred to as a primary readout. To generalize the intended target to other relatable targets, this assay endpoint is annotated to the transferase intended target family, where subfamily is alkyl and aryl transferase.
Human hepatocyte cultures were treated daily for two consecutive days with fresh dosing solutions containing appropriate concentrations of the 320 ToxCast chemicals (chemical identities were blinded to CellzDirect and other ToxCast collaborators), vehicle control (0.2% DMSO), and positive control inducers as summarized in Table 1. Due to the large number of treatment groups and chemicals examined, the ToxCast chemicals were divided into two groups (spanning two independent cultures of hepatocytes from separate donor preparations (Hu778: ToxCast plates 1 and 2; Hu776: ToxCast plates 3 and 4). Each preparation of human hepatocyte cultures was treated with respective vehicle control, medium only control, set of six positive controls/reference chemicals for the five hepatic receptor pathways, and a subset of eight of the ToxCast chemicals (indoxacarb, pyrithiobac-sodium, norflurazon, cyhalofop-butyl, methomyl, thiram, acetochlor, and propiconazole). These replicate data, coupled with internal replicates designed within the blinded ToxCast chemical library, provided additional data to evaluate interindividual differences between hepatocyte preparations and their potential impact on chemical profiles.Cell morphology and integrity were evaluated using phase-contrast microscopy as an indicator of hepatocyte cell health (Tyson & Green, 1987). Cultures for each treatment group (i.e., media, vehicle [0.2% DMSO], positive control inducers [multiple concentrations], and the ToxCast chemicals [multiple concentrations]) were observed and cell morphology was assessed relative to vehicle control cultures at each harvest time point (0, 6, 24, or 48 h). […] Images were evaluated at the conclusion of the study to assess changes in cell integrity and account for the effects of chemical exposure on uncharacteristic changes in concentration-dependent gene expression profiles. The results from these determinations of apparent cytotoxicity were annotated (yes/no) alongside the corresponding qNPA data for reference.At the conclusion of each treatment period, hepatocyte cultures (96-well) were washed with 1 volume of HBSS, lysed by addition of 25 ul ArrayPlate lysis buffer (HTG, Tucson, AZ), and 70 ul/well of Denaturation Oil, denatured by incubation at 95C for 10 min, and frozen at approximately -70C until analysis by nuclease protection assay (qNPA) (Roberts et al., 2007). For qNPA analysis, cell lysates were thawed at 50C for approximately 30 min, qNPA probes were added, and samples were incubated at 95C for 10 min to begin the detection process by denaturing the target RNA, dissociating the duplexes and secondary structure hybridization. At the conclusion of the hybridization period, S1 nuclease reagent was added to each sample to digest all nonprotected nucleotides at 50C for 60-90 min. […]
Consider `CSC(=O)c1c(C(F)F)nc(C(F)(F)F)c(C(=O)SC)c1CC(C)C`, for which the molecule was called inactive.
For `COC(=O)N(C(=O)N1CO[C@@]2(C(=O)OC)Cc3cc(Cl)ccc3C2=N1)c1ccc(OC(F)(F)F)cc1` the value was “inactive”; for `Clc1cccc(C(Cl)(Cl)Cl)n1`, “inactive”.
For `CC1(C)CCC(=Cc2ccc(Cl)cc2)C1(O)Cn1cncn1` (stereo not given), the molecule was called inactive.
For `O=P(O)(O)CCCl` the value was “inactive”.
On to `N#Cc1c(Cl)cccc1Cl`, for which the call was inactive.
For `CN=C=S` the value was “inactive”; for `Cc1cnc(C2=NC(C)(C(C)C)C(=O)N2)c(C(=O)O)c1` (stereo not given), “inactive”; for `CCCN(CC)CC1COC2(CCC(C(C)(C)C)CC2)O1` (stereo not given), “inactive”.
In the case of `O=c1n(Cl)c(=O)n(Cl)c(=O)n1Cl`, the result was inactive.
As to `CCOP(=O)(OCC)Oc1nc(Cl)c(Cl)cc1Cl`, the call was inactive.
Take `CNC(=O)N(C)c1nnc(C(C)(C)C)s1`: the molecule was classed as inactive.
As for `CCNP(=S)(OC)O/C(C)=C/C(=O)OC(C)C` (stereo not given), the result was inactive.
For `COCC(C)N(C(=O)CCl)c1c(C)csc1C` (stereo not given) the value was “inactive”.
For the molecule `COC(=O)NS(=O)(=O)c1ccc(N)cc1`, the molecule was classed as inactive.
With `CC(C)N1C(=O)c2ccccc2NS1(=O)=O`, the result was inactive.
As to `Nc1c(Cl)c(Cl)nc(C(=O)O)c1Cl`, the result was inactive.
On to `COC(=O)c1c(C(F)F)nc(C(F)(F)F)c(C2=NCCS2)c1CC(C)C`, for which the molecule was called inactive.
As to `CCOc1cc(C(C)(C)C)ccc1C1COC(c2c(F)cccc2F)=N1` (stereo not given), the call was inactive.
`Cc1nc(N(C)C)nc(OC(=O)N(C)C)c1C`: the molecule was called inactive.
`COP(=S)(OC)SCn1nnc2ccccc2c1=O`: the molecule was called inactive.
The result for `CS(=O)(=O)c1ccc(C(=O)C2C(=O)CCCC2=O)c([N+](=O)[O-])c1` reads “inactive”; that for `CC(C)Oc1cccc(NC(=O)c2ccccc2C(F)(F)F)c1`, “inactive”.
With `CO/N=C(/C1=NOCCO1)c1ccccc1Oc1ncnc(Oc2ccccc2Cl)c1F`, the result was inactive.
The result for `C=C(C)CN(CC)c1c([N+](=O)[O-])cc(C(F)(F)F)cc1[N+](=O)[O-]` reads “inactive”.
Regarding `N#CN=C1SCCN1Cc1ccc(Cl)nc1`, the call was inactive.
Consider `CCOc1nc(C(Cl)(Cl)Cl)ns1`, for which the call was inactive.
The result for `O=C1C2CC=CCC2C(=O)N1SC(Cl)(Cl)Cl` (stereo not given) reads “inactive”; that for `CC1(C)CON(Cc2ccccc2Cl)C1=O`, “inactive”.
As for `CCNC(=O)NC(=O)C(C#N)=NOC`, the result was inactive.
For the molecule `COP(=S)(OC)Oc1ccc([N+](=O)[O-])c(C)c1`, the call was inactive.
Take `CCOP(=S)(OCC)Oc1nc(Cl)n(C(C)C)n1`: the molecule was called inactive.
In the case of `Cc1ccc(N=CN(C)C=Nc2ccc(C)cc2C)c(C)c1`, the molecule was classed as inactive.
For `COCC(=O)N(c1c(C)cccc1C)C(C)C(=O)OC` (stereo not given) the value was “inactive”; for `COP(=O)(OC)O/C(C)=C/C(=O)N(C)C`, “inactive”; for `CC(C)C1(C)N=C(c2ncccc2C(=O)O)NC1=O` (stereo not given), “inactive”.
For the molecule `COc1cc(Cl)c(OC)cc1Cl`, the result was inactive.
Take `CC(C)N1C(=O)N(c2ccccc2)CSC1=NC(C)(C)C`: the outcome was inactive.
As for `CC(C)(C)C(=O)C(Oc1ccc(Cl)cc1)n1cncn1` (stereo not given), the call was inactive.
For `COCc1cnc(C2=NC(C)(C(C)C)C(=O)N2)c(C(=O)O)c1` (stereo not given) the value was “inactive”.
